Bioassay records (PubChem)
This is a sample that favours compounds with a hit; in the whole collection about 5.4% have one here.
ALR H2O2 inh = inhibitors of human sulfhydryl oxidase ALR. purified ALR, DTT oxidation, H2O2 HRP-luminol luminescence. inhibition, % (concentration not given with the values). 3.8% of 290,000 active. AID 485317;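 active means mean replicate inhibition above about 79%, with every replicate also reaching it, limit read from the data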
Target sequence (P55789 whole entry, looked up): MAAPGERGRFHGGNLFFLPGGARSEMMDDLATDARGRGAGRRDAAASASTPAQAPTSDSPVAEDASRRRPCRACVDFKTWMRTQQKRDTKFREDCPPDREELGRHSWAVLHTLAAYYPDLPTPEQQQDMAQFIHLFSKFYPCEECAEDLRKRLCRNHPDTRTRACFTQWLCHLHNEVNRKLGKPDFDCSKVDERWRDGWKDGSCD
MIN6 prolif = inducers of beta-cell replication in MIN6 cells. proliferation, % at 10 µM. 0.29% of 330,000 active. MIN6 cells proliferation, ATPlite luminescence, 48 h; cells starved in 0.2% serum; 100% = growth in 10% serum;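 active means compounds whose signal lies at least 3.5 SD above the mean of all wells on their plate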
Granule exo inh = blocks lytic granule exocytosis; 0.66% of 360,000 active; TALL-104 LAMP-1 surface exposure, flow cytometry; cells stimulated with thapsigargin and PMA; AID 651702; inhibition, % at 10 µM;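 active means inhibition above about 55%, limit read from the data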
PfM18AAP inh = blocks P. falciparum M18 aspartyl aminopeptidase; recombinant PfM18AAP, H-Glu-NHMec fluorogenic cleavage; inhibition, % at 7.35 µM; 1.2% of 290,000 active;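 active means inhibition above the campaign mean inhibition over all tested compounds plus 3 SD, cut at about 28% in these data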
JMJD2C inh = human JMJD2C demethylase inhibition | Q9H3R0 | inhibition, % at 2.35 µM | GST-JMJD2C(1-420) H3K9me3 demethylation, DELFIA europium | 0.069% of 330,000 active;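 active means more than half of a compound's replicate wells show inhibition beyond 50%, single wells judged on their own value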;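 further: signal counts dimethyl H3K9 product captured on neutravidin plate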
SMARCA2 activ = SMARCA2 function activation, primary screen; MG213 cells, MMTV-luciferase reporter, dexamethasone, overnight; AID 652017; activation, % at 9.1 µM; 1% of 370,000 active; in the data active means activation above about 7.8%
Hits are given with their value; . = inactive; ? = inconclusive; / = not tested or not shown.

SMILES	ALR H2O2 inh	MIN6 prolif	Granule exo inh	PfM18AAP inh	JMJD2C inh	SMARCA2 activ
C=CCN1[C@@H](C)COc2cccc(F)c2S1(=O)=O	/	/	/	/	/	.
Cc1c(C(=O)c2ccc(F)cc2F)c2ccccn2c1CCC#N	/	.	.	29.8	.	.
Cc1ccc(NC(=O)CSCc2cc(=O)n3nc(C4CC4)sc3n2)cc1	99	.	.	.	.	.
Oc1ccc(N=Cc2cc(Br)c(N3CCOCC3)o2)cc1	86	.	.	.	.	.
COC(=O)[C@]12C[C@H](CC(=O)NCC34CC5CC(CC(C5)C3)C4)C(=O)N(Cc3ccc4c(c3)OCO4)C1=C[C@H](COCc1ccccc1)O[C@@H]2C	/	/	/	/	/	.
CC(C)(C)c1ccc(S(=O)(=O)NC(=O)C2(C)CCN2C(=O)Cc2ccc(-c3ccccc3)cc2)cc1 (configuration not stated)	/	/	.	/	/	.
COc1ccc(N2CCN(C(c3cccs3)C(C)NC(=O)C(=O)N3CCOCC3)CC2)cc1 (configuration not stated)	?	.	.	.	.	.
O=C(NNc1ccc([N+](=O)[O-])cc1[N+](=O)[O-])c1ccco1	98	.	.	.	.	/
COc1cc(CNc2ncc(-c3ccc(Br)cc3)n2C)cc(OC)c1OC	90.7	.	.	.	.	.
O=C1C(Cl)=C(Nc2ccccc2O)C(=O)N1c1ccccc1	.	.	.	45.8	.	.
CCC(=O)Nc1ccc(C(=O)NCCCn2ccnc2)cc1	100	.	.	.	.	.
CCc1c(C)sc(NC(=O)c2cc(C3CC3)on2)c1C#N	94	.	.	/	.	.
N#CCSCC(=O)Nc1ccc(Cl)cc1	98.5	.	.	.	.	.
COc1ccc2[nH]cc(C(=O)CNc3nc(C)cs3)c2c1	81.2	.	.	.	.	.
CCN(CC)c1nc(C)nc2c1nnn2Cc1ccccc1	/	/	/	/	/	.
Cc1cc(NCCCn2ccnc2)n2nc(-c3ccc(Cl)cc3)cc2n1	97.2	.	.	.	.	.
c1cc2c(cc1CNc1ccc(N3CCOCC3)cc1)OCO2	98	.	.	/	/	.
CC1(C)CC(=O)/C(=N/Nc2ccc(Cl)cc2)CO1	/	.	.	.	.	.
COc1ccc(S(=O)(=O)Nc2cc(Sc3ncn[nH]3)c(O)c3ccccc23)cc1	/	/	/	50	/	.
Cc1ccc(N(C(=O)c2ccc(Br)o2)C2C=CS(=O)(=O)C2)cc1 (configuration not stated)	77.4	.	.	.	.	.
CN1CCCCC(NC(=O)c2ccc3ccccc3c2)C1=O (configuration not stated)	/	/	/	/	/	.
CCOC(=O)C(=C1Nc2ccccc2N1)n1c(-c2ccco2)nc2ccccc21	/	/	98.0	/	/	.
CCOc1cc(CNc2ncc(-c3ccc(OC)cc3)n2C)ccc1O	78.1	.	.	.	.	.
COc1cc(C(=O)NNC(=S)NC(=O)c2ccc(Cl)cc2)cc(OC)c1OC	96	.	.	.	.	.
Cc1cc(C)n2nc(C(=O)N3CCCC(Nc4ccc(F)c(F)c4)C3)cc2n1 (configuration not stated)	.	.	.	.	.	.
SMILES	ALR H2O2 inh	MIN6 prolif	Granule exo inh	PfM18AAP inh	JMJD2C inh	SMARCA2 activ
CSc1ccc(-c2nc(CSCC(=O)NCCCN3CCCC3=O)c(C)o2)cc1	94.7	.	.	.	.	.
CC(C)CCNC(=O)CC1Nc2c3ccccc3nc(=S)n2C1=O (configuration not stated)	.	.	.	.	.	.
C#CCNC(=O)C[C@H]1C[C@@]2(C(=O)OC)C(=C[C@H](C(C)(C)C)O[C@@H]2C)N(CCc2ccc(OC)c(OC)c2)C1=O	/	/	/	/	/	.
Cc1ccc(SCC(=O)Nc2ccc(S(=O)(=O)Nc3ncccn3)cc2)cc1	90	.	.	.	.	.
Cc1ccc(NC2c3ncccc3C(=O)N2C2CCCCC2)cc1C (configuration not stated)	92.5	.	.	.	.	.
c1coc(-c2nnc(SCc3cn4ccccc4n3)o2)c1	.	.	.	.	.	.
Cc1cc(Cl)ccc1NC(=S)NCc1cccs1	.	.	.	.	.	.
C=CCN1C(=O)[C@@H](CC(=O)NCc2ccc(OC)c(OC)c2)[C@]2(C(=O)OCC)CCCCC/C=C/12	/	/	/	/	/	.
CCCCCCC12C(=Cc3cc4c(cc31)OCCO4)c1cc(OC)c(OC)cc1C(CC(=O)O)N2C(=O)OC (configuration not stated)	/	/	/	/	/	.
COC(=O)c1c(NC(C)=O)sc(C(=O)N2CCOCC2)c1C	.	.	.	.	.	.
O=C(CCc1ccccc1)N[C@H]1[C@H](OC(=O)c2ccc3ccccc3n2)CCC[C@@]12C(=O)N(Cc1ccccc1)c1ccccc12	/	/	/	/	/	.
